Results as given in PubChem BioAssay.
Unmarked numbers belong to inactive results. Calls of active or inactive are those of the source. Rule as the data show it, unless noted: active = inhibition above about 28%; inactive = the rest.

Experiments:
[1] = StAR promoter reporter inhibitors, counter-screen for LRH-1 inverse agonist project, cell-based, luminescence, high throughput (AID 651611); details: StAR promoter luciferase reporter counterscreen, at 3.6 µM, active compounds read high
[2] = biological target: Nuclear receptor subfamily 5 group A member 2 (Homo sapiens) (UniProt O00482); assay: NR5A2 activity suppression in reporter cells – cell-based, luminescence, confirmation (AID 651613; in the data active = inhibition above about 42%;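 also: HEK293T cells co-transfected with LRH-1 and StAR promoter luciferase reporter; 0% = vehicle wells and 100% = parental cells lacking receptor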); details: cell-based LRH-1 luciferase reporter, inverse agonism; at 3.6 µM; active compounds read high
Chain of Nuclear receptor subfamily 5 group A member 2 (Homo sapiens) (O00482 whole entry, looked up): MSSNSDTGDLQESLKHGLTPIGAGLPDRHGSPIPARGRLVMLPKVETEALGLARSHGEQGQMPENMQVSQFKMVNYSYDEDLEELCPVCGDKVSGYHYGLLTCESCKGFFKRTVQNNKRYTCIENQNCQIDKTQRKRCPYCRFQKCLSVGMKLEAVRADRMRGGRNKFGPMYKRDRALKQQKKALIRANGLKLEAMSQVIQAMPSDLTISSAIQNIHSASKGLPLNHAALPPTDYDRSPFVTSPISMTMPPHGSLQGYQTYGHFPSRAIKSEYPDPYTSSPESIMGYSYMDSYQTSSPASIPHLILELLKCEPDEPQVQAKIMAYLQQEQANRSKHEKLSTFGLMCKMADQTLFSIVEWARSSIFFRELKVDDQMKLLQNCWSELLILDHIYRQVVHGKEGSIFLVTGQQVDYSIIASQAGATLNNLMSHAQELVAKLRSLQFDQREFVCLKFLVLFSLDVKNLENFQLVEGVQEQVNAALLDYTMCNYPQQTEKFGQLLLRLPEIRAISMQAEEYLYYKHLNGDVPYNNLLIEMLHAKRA

[3] = biological target: Steroidogenic factor 1 (Homo sapiens) (UniProt Q13285); assay: inverse agonism at SF1 nuclear receptor – cell-based, luminescence, high throughput, counter-screen for LRH-1 inverse agonist project (AID 651614; in the data active = inhibition above about 44%;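 also: cells cotransfected with StAR promoter reporter and SF1 expression vector; 0% = vehicle on cells with receptor and 100% = vehicle on cells lacking receptor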); details: cell-based SF1 luciferase reporter, at 3.6 µM, active compounds read high
Chain of Steroidogenic factor 1 (Homo sapiens) (Q13285 whole entry, looked up, the tested form may be a part): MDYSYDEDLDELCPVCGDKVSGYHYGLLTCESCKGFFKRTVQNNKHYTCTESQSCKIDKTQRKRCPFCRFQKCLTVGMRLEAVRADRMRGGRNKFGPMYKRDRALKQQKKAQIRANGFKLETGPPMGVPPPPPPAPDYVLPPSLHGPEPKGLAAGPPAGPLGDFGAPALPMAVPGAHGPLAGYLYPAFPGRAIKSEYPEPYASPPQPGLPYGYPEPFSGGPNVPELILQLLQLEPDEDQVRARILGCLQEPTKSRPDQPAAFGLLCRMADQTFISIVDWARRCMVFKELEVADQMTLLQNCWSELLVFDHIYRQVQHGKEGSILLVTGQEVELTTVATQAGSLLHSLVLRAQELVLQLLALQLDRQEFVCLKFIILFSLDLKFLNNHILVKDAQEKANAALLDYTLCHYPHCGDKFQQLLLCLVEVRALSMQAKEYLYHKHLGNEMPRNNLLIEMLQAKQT

[4] = compounds suppressing VP16-driven luciferase signal – cell-based, luminescence, high throughput, counter-screen for LRH-1 inverse agonist project (AID 651615; in the data active = inhibition above about 33%); details: Gal4-VP16 luciferase reporter cells, at 3.6 µM, active compounds read high

| Structure (SMILES) | inhibition [1] | inhibition [2] | inhibition [3] | inhibition [4] |
| --- | --- | --- | --- | --- |
| O=C(COc1ccc(C(=O)c2ccccc2)cc1)NCc1ccc(F)cc1 | 19.9% | 28.7% | 37.9% | 30.4% |
| COC(=O)c1ccc(NC(=O)CSc2nn3c(=O)c(C)nnc3s2)cc1 | 5.82% | 61.3% (active) | 56.4% (active) | -11.6% |
| CCc1nc(SCC(=O)N2CCc3cc(OC)c(OC)cc3C2)c(C#N)cc1C | 3.35% | 47.4% (active) | 45.4% (active) | 1.24% |
| C/C(=N\NC(N)=S)c1ccc(-n2ccnc2)cc1 | 10.1% | 60.5% (active) | 53.4% (active) | -13.1% |
| O=C(COC(=O)CCN1C(=O)C2CC=CCC2C1=O)NCCc1ccc(F)cc1 (stereo unspecified) | 7.75% | 63.2% (active) | 55% (active) | -1.34% |
| CCCc1cc(NCC2CCCO2)n2c(nc3ccccc32)c1C#N (stereo unspecified) | -0.55% | 40.1% | 35.5% | 1.26% |
| COc1cc(C(=O)Nc2ccccc2C2COC(=O)C2=N)cc(OC)c1OC (stereo unspecified) | 8.92% | 45.5% (active) | 45.2% (active) | -1.69% |
| CN1CCN(c2ccc(S(=O)(=O)N3CCCCC3)cc2NC(=O)COc2ccc([N+](=O)[O-])cc2)CC1 | 2.36% | 59.6% (active) | 53.1% (active) | 4.16% |
| CC(C)NC(=O)N1Cc2cc(C(=O)NC3CCCCC3)nc(-c3cccc(-c4cccnc4)c3)c2[C@@H]1CCO | 27.6% | 62.6% (active) | 62.5% (active) | -0.48% |
| COc1ccc(C2=CC(=O)CC(C)(C)C2)cc1OC | -7.16% | 59.1% (active) | 51.9% (active) | 11.7% |
| O=C(NC1CCC(CC2CCC(NC(=O)C(Cl)Cl)CC2)CC1)C(Cl)Cl (stereo unspecified) | 6.07% | 58.2% (active) | 62% (active) | -2.2% |
| COc1ccc(/C=N/NC(=O)c2cc(-c3ccc(C)cc3C)nc3ccccc23)cc1COC(C)=O | 1.71% | 52.8% (active) | 50.6% (active) | -17.4% |
| Cc1cc(=O)oc2c(C)c(OCC(=O)NC3CC(C)(C)NC(C)(C)C3)ccc12 | -1.6% | 48% (active) | 55% (active) | -11.2% |
| CCn1c(SCC(=O)Nc2ccc(Cl)cc2)nnc1C1CC1 | 14% | 50.6% (active) | 50% (active) | 6.77% |
| O=C(Nc1ccc(N2CCOCC2)c(Cl)c1)c1ccc([N+](=O)[O-])o1 | -80.2% | 9.33% | 35.9% | -84.8% |
| Cc1sc2ncnc(NCC(O)c3ccc([N+](=O)[O-])cc3)c2c1C (stereo unspecified) | 15.4% | 51.7% (active) | 53.5% (active) | 42.1% (active) |
| COc1cc(C(=O)Nc2ccccc2N2CCN(S(C)(=O)=O)CC2)cc(OC)c1OC | 9.79% | 44.5% (active) | 34% | -2.73% |
| CCOc1cc(/C=C2/C(=N)N3OC(C)=CC3=NC2=O)ccc1OCCOc1ccccc1 | 5.5% | 46% (active) | 32.2% | -12.2% |
| O=C(Nc1ccc2c(c1)CCCN2C(=O)c1ccco1)c1cc([N+](=O)[O-])ccc1Cl | 51.9% (active) | 39.3% | 59.1% (active) | 33.9% (active) |
| CC1=[N+](C)c2c(ccc3cccnc23)C1(C)C | 12.2% | 38.6% | 58.7% (active) | 29.2% |
| COC(=O)c1ccc(NC(=O)CSc2nnc(C)n2CC2CCCO2)cc1 (stereo unspecified) | 3.1% | 50.5% (active) | 40.7% | -3.65% |
| Cc1cc(NC(=O)CSc2nc3c(sc4ccccc43)c(=O)n2CCCN2CCOCC2)n[nH]1 | 48% (active) | 70.3% (active) | 44.2% (active) | -8.59% |
| Cc1nn(CC(=O)NCCC2=CCCCC2)c(C)c1[N+](=O)[O-] | 17.5% | 48.9% (active) | 41.5% | -0.8% |
| CCOc1ccccc1C(=O)Nc1cc2c(cc1N1CCCC1)n(CC)c(=O)n2CC | 52.6% (active) | 48.8% (active) | 53.5% (active) | 49.6% (active) |
